# AGP1-GFP MLPCN: alters AGP1-GFP fluorescence in TOR pathway yeast screen | S. cerevisiae AGP1-GFP multiplex flow cytometry, 3 h; GFP as percent of DMSO wells | GFP response vs DMSO, % at 10 µM | hit rate 0.02% among 320,000;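 active means GFP response relative to DMSO above a set limit, near screen average plus 3 SD, cut at about 150% in these data; inconclusive means fewer than 70 cells counted for the yeast strain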;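 further: median GFP channel fluorescence of the gated AGP1 strain per well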
# CIT2-GFP yeast: alters CIT2-GFP fluorescence in TOR pathway yeast screen. hit rate 0.065% among 320,000. S. cerevisiae CIT2-GFP strain, flow cytometry, 3 h; 100 means same as DMSO wells. GFP response vs DMSO, % at 10 µM. AID 2029;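 active means GFP response relative to DMSO above a set limit, near the screen mean plus 3 SD, cut at about 150% in these data; inconclusive means Fewer than 70 cells measured for a yeast strain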;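 further: ratio of well median GFP fluorescence to mean of DMSO wells on the plate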
# RPL19A TOR yeast: alters RPL19A-GFP fluorescence in TOR pathway yeast screen; S. cerevisiae RPL19A-GFP strain, flow cytometry, 3 h; stronger effect = lower value; percent response vs DMSO, % at 10 µM; hit rate 0.3% among 330,000; AID 2025;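 active means percent response vs DMSO below 50%; inconclusive means fewer than 70 events counted for the yeast strain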;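 further: median channel GFP fluorescence of the barcoded RPL19A-GFP strain; ratio of sample median GFP to plate DMSO average so 100% = DMSO; lower means less RPL19A-GFP as with rapamycin TOR inhibition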
# VLA-4 inh: inhibition in a human VLA-4 binding assay; VLA-4 expressing cells, ligand binding flow cytometry; inhibition, % (about 7 µM as worked out from the volumes in the protocol); hit rate 0.2% among 330,000; in the data active means inhibition above about 50%
# LAP4 TOR yeast: alters LAP4-GFP fluorescence in TOR pathway yeast screen. S. cerevisiae LAP4-GFP multiplex, flow cytometry GFP, 3 h; median GFP as percent of DMSO wells. GFP response vs DMSO, % at 10 µM. hit rate 0.34% among 320,000;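 active means GFP response vs DMSO above a set limit, about the screen mean plus 3 SD, cut at about 150% in these data; inconclusive means under 70 cell events counted for the yeast strain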
# MEP2-GFP yeast: modulators of TOR pathway MEP2-GFP in S. cerevisiae | AID 2016 | S. cerevisiae MEP2-GFP strain, flow cytometry GFP, 3 h; 100% = DMSO control level | GFP response vs DMSO, % at 10 µM | hit rate 0.51% among 330,000;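 active means GFP response versus DMSO above a set limit, roughly screen mean plus 3 SD, cut at about 180% in these data; inconclusive means fewer than 70 cells counted for a yeast strain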;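 further: median GFP fluorescence of the barcode-gated MEP2-GFP cells per well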
# The depositor's hits bear a star; i = inactive; ? = inconclusive; · = no result given; + = active, no number; [ ] = remark or other dose. A selection: hits, their analogues and other compounds. The true share with any hit is near 1.1%.
SMILES,AGP1-GFP MLPCN,CIT2-GFP yeast,RPL19A TOR yeast,VLA-4 inh,LAP4 TOR yeast,MEP2-GFP yeast
CC(=O)C1=C(O)C(=O)N(CCO)C1c1ccccc1 (centres undefined),108,110,111,3,104,106
CN1C(=O)/C(=C/c2ccc(OCc3ccc(F)cc3)cc2)NC1=S,100,110,105,0,97,110
CSc1ccc(C#N)cc1NC(=O)c1cccnc1Cl,?,?,45*[may fluoresce violet],10,98,336*[may fluoresce violet]
CC(C)CCNC(=O)C1CCN(c2nnc(-n3cccc3)s2)CC1,105,100,99,-4,105,101
CCc1ccc2c(c1)/C(=N/N(C)C(=S)NC)C(=O)N2,101,90,95,12,104,106
CCc1ccc(-c2nc(CSCC(=O)N3CCN(c4ccccn4)CC3)c(C)o2)cc1,19,?,45*[may fluoresce violet],3,98,177*[may fluoresce violet]
CC(C)CCC(C(=O)NC(C)c1ccccc1)C(=O)NC(C)c1ccccc1 (centres undefined),99,99,99,27,93,91
CC1CCC(CN2C(Nc3ccccc3)=NC[C@@H]2Cc2ccccc2)CC1 (some centres undefined),89,86,96,28,86,96
O=C1Nc2ccc(Br)cc2/C1=C/C1CC=CCC1 (centres undefined),90,97,79,0,192*,91
CCOc1ccccc1NC(=O)C(=O)N/N=C/c1cc(Br)ccc1O,86,88,87,-3,88,94
COc1ccc(-c2nn(-c3ccccc3)cc2C(=O)NC(=S)NNC(=O)c2ccncc2)cc1,101,107,103,-4,150*,113
Cn1c(=O)c2c(ncn2CC(=O)Nc2ccccc2)n(C)c1=O,·,?,59,4,88,210*[may fluoresce violet]
CCc1c(C)c2cc(Cl)c(O)c(CN(C)C)c2oc1=O,31,102,51,4,114,193*
O=[N+]([O-])c1ccc(N2N=C(c3ccco3)CC2c2ccccc2)cc1 (centres undefined),63,223*,93,6,132,122
O=C(COc1ccccc1)N(Cc1cccc(F)c1)C1CCS(=O)(=O)C1 (centres undefined),16,?,44*[may fluoresce violet],1,86,139
Cn1nc(C(F)(F)F)c(C(=O)Nc2ccc(Cl)cc2)c1Cl,18,?,23*[may fluoresce violet],12,72,353*[may fluoresce violet]
COc1ccc(N(C)S(=O)(=O)c2cccc(C(=O)OCC(=O)N3CC(C)CC(C)C3)c2)cc1 (centres undefined),99,101,94,-1,98,96
O=C(Nc1ccccc1N1CCOCC1)c1ccc([N+](=O)[O-])o1,22,52,45*,14,40,68
COc1cccc(NC(=O)[C@@H]2CCCN2C(=O)[C@@H]2Cc3ccccc3CN2C(=O)OC(C)(C)C)c1,16,?,19*[may fluoresce violet],0,78,159
COc1cccc(NC(=O)CSc2nc3c([nH]c4ccccc43)c(=O)n2C)c1,103,95,103,60*,101,101
Cc1ccc(NC(=O)CN2C(=O)NC(Cc3c[nH]c4ccccc34)C2=O)cc1 (centres undefined),114,105,113,12,119,119
CCc1cccc(NC(=O)CN(C)S(=O)(=O)c2cccs2)c1,101,98,98,-18,103,99
CCOc1ncccc1C(=O)OCC(=O)NCCc1ccccc1,?,?,58,-1,57,245*[may fluoresce violet]
O=C(NCCN1CCOCC1)c1ccc(CS(=O)(=O)Cc2ccccc2F)o1,80,97,94,-5,100,192*
CCN(CC)c1ccc(/C=C/c2cc(-c3ccccc3)c3ccccc3n2)cc1,?,?,30*[may fluoresce violet],i,?,?
SMILES,AGP1-GFP MLPCN,CIT2-GFP yeast,RPL19A TOR yeast,VLA-4 inh,LAP4 TOR yeast,MEP2-GFP yeast
O=C(NCC(O)CO)c1ccc2[nH]c3ccccc3c2c1 (centres undefined),100,100,97,14,95,101
NC(=S)N/N=C/c1ccc(-c2ccccc2)o1,98,93,96,-7,112,98
O=C(CSc1ncnc2scc(-c3ccccc3)c12)N1CCN(Cc2ccc3c(c2)OCO3)CC1,?,?,30*[may fluoresce violet],-50,57,198*[may fluoresce violet]
O=C(Cc1ccc(O)cc1)NC1CCCCCC1,?,?,42*[may fluoresce violet],7,?,?
CN(C)/C=C1\C(=O)ON=C1c1ccccc1,97,98,98,7,91,102
O=c1c(Cl)c(Nc2cccc(Cl)c2)cnn1-c1nc2ccccc2s1,102,93,100,-17,108,123
Cc1cc(C)cc(N(CC(=O)NC2CCCC2)S(=O)(=O)c2c(C)[nH]c(=O)[nH]c2=O)c1,96,91,94,2,106,92
CCOc1ccc(N2CC(C(=O)Nc3ccc(S(=O)(=O)N4CCOCC4)cc3)CC2=O)cc1 (centres undefined),26,?,64,2,96,186*[may fluoresce violet]
COc1ccc(CC(=O)Nc2ccncc2Cl)cc1,101,100,100,12,94,100
CCCCC(=O)Nc1nn(C)c2nc3c(C)cccc3cc12,?,?,42*[may fluoresce violet],0,97,359*[may fluoresce violet]
CCOc1c(Br)ccc2c1sc1nc[nH]c(=O)c12,27,105,·,10,105,183*
COc1ccc(Nc2nc(-c3sc(N)nc3C)cs2)cc1,?,?,40*[may fluoresce violet],-6,?,213*[may fluoresce violet]
CN(c1ccccc1)c1nc(N)c([N+](=O)[O-])c(Nc2cccc(F)c2)n1,102,102,105,7,98,112
CCOc1ccc(NC(=O)CN(c2ccc(C)cc2)S(=O)(=O)c2c(C)nn(C)c2C)cc1,98,96,104,5,94,102
COc1ccc(C(=O)Nc2c(O)ccc3ccccc23)cc1OC,?,?,43*[may fluoresce violet],-1,105,489*[may fluoresce violet]
O=[N+]([O-])c1cc([N+](=O)[O-])c2cc3ccccc3nc2c1,97,96,101,-10,189*,105
Cc1ccc(C(=O)N2c3ccccc3NC(=O)C2C)cc1 (centres undefined),102,·,103,5,212*,247*
Cn1c(-c2ccccc2)cc(=O)c2ccccc21,104,100,98,-11,101,101
COc1ccc(/C=C2\SC(=S)N(CCCC(=O)N3CCCCC3CCO)C2=O)cc1 (centres undefined),85,94,97,4,96,98
CCOc1ccc(NC(=O)Cn2cc(C(C)=O)c3ccccc32)cc1,96,100,103,4,99,97
C#CCNC(=O)C1=C[C@H](c2ccc3c(c2)OCO3)[C@@H](CCCO)[C@H](OCC)O1,?,?,46*[may fluoresce violet],-4,75,300*[may fluoresce violet]
